# Compound activity: PubChem BioAssay, Broad Institute
# Wnt bcat act: Wnt/beta-catenin pathway activation; AID 743398; 300,000 tested, 1.2% active; activation, % at 9.35 µM; Wnt/beta-catenin reporter cell assay, activator, plate reader; in the data active = activation above about 30%, passing the limit was not always enough; inconclusive = no clear call, values can overlap the other calls
# C2C12 statin: suppressors of simvastatin-induced myotoxicity in C2C12 myotubes; ATP luminescence, 48 h; scaled: DMSO 0, geranylgeraniol control 100; rescue of ATP level, % at 7.49 µM; 330,000 tested, 0.78% active; AID 602340;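 active = mean ATP rescue above about 67%, or every replicate alone reaching that limit, limit read from the data, passing the limit was not always enough; inconclusive = no clear call, values can overlap the other calls; inactive = mean under the limit and some replicate under it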;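 note: myotubes were challenged with 10 µM simvastatin during compound exposure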
# esBAF inh: inhibitors of esBAF chromatin remodeling in mouse ES cells. Bmi1-luciferase knock-in reporter, 24 h; 100% = twice the neutral-well signal. reporter increase, % at 12.5 µM. 350,000 tested, 2% active; in the data active = activation above about 40%; inconclusive = no clear call, values can overlap the other calls;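 note: a rise in the Bmi1 reporter signal indicates esBAF inhibition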
# MITF act: activators of MITF-driven TRPM1 promoter activity in SK-MEL-5 cells. SK-MEL-5 TRPM1-promoter luciferase, 24 h; % of positive control, neutral wells = 0. activation, % at 12.5 µM. 300,000 tested, 0.75% active. AID 588334;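 active = mean activation of at least 80% with every replicate also reaching 80%; inconclusive = mean reaches 80% but some replicate falls short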
# Numbers stand for hits; - = inactive; ? = inconclusive; . = no result given. A selection: hits, their analogues and other compounds. The true share with any hit is near 3%.
SMILES,Wnt bcat act,C2C12 statin,esBAF inh,MITF act
CC(CNC(=O)c1ccccc1Cl)c1ccccc1 (stereo unspecified),-,-,48.0,-
CC1CCc2nc(/C(C#N)=C/c3cccnc3)sc2C1 (stereo unspecified),.,.,.,85
Fc1ccccc1CSc1ncnc2c1ncn2C1CCCCO1 (stereo unspecified),48,-,-,89
Cc1noc(C)c1NC(=O)N(C)C[C@@H]1Oc2ccc(NC(=O)Nc3cccc4ccccc34)cc2C(=O)N([C@@H](C)CO)C[C@H]1C,.,-,-,.
COc1ccccc1NC(=O)c1ccc(-c2ccccc2[N+](=O)[O-])o1,-,.,.,94.4
COCc1nnc(NC(=O)c2ccco2)s1,.,-,45,.
Cc1noc(C)c1S(=O)(=O)Nc1ccc2c(c1)CC(=O)N([C@H](C)CO)C[C@@H](C)[C@@H](CN(C)Cc1ccc(Cl)c(Cl)c1)O2,.,97,-,.
CCN(CC)C(=O)CSc1nc2ccc(NC(=O)CSc3nnc(N)s3)cc2s1,.,-,-,-
COc1ccc2cc(C(=O)NCc3ccco3)c(=Nc3ccc(C(=O)O)cc3)oc2c1,42.3,-,-,-
O=C(c1ccc(-c2ccccc2Cl)s1)N1CCOCC1,-,.,.,91.6
Cc1noc(C)c1NC(=O)N(C)C[C@H]1Oc2ccc(NC(=O)c3ccncc3)cc2CC(=O)N([C@@H](C)CO)C[C@@H]1C,.,-,-,.
Cc1ccc(CSCc2nc3ccccc3[nH]2)cc1,-,.,.,-
C[C@H](O)C#Cc1cnc2c(c1)C(=O)N([C@H](C)CO)C[C@H](C)[C@@H](CN(C)C(=O)c1ccccc1)O2,.,-,-,.
c1ccc(Nc2nc(-c3ccccn3)cs2)cc1,40,-,-,-
S=C(NCCc1ccccc1)Nc1cnc2ccccc2c1,-,-,44.3,-
CO[C@@H]1CN(C)C(=O)c2ccc(NS(=O)(=O)c3cccc(F)c3)cc2OC[C@@H](C)N(C(=O)Cc2cccnc2)C[C@H]1C,.,-,-,.
CCn1c2ccccc2c2cc(/C(C)=N/O)ccc21,-,-,-,-
CC(=O)c1c(C(C)=O)c(C)n(Cc2ccc(Cl)cc2)c1C,-,144,-,-
CC1CCCCC1NC(=O)COc1ccccc1C#N (stereo unspecified),-,-,53,-
N#Cc1nc(-c2ccc(Cl)cc2)oc1NCc1ccco1,38,-,52,-
Cc1noc(C)c1S(=O)(=O)N(C)C[C@@H]1Oc2ccc(NS(=O)(=O)c3ccc(F)cc3)cc2CC(=O)N([C@@H](C)CO)C[C@@H]1C,.,-,-,.
Cc1ccc(NS(=O)(=O)c2ccc(-c3ccc(=O)[nH]n3)o2)cc1N(C)C,-,-,-,-
Cn1cc(SCC(=O)N2CCOCC2)c2ccccc21,-,-,-,.
O=C(Nc1cccc(O)c1)c1cccc(C(=O)Nc2cccc(O)c2)c1,-,-,-,.
Cc1ccc2c(c1)NC(=O)c1cccnc1N2,-,-,63,-
SMILES,Wnt bcat act,C2C12 statin,esBAF inh,MITF act
CC1(C)CC(=O)C(N=Nc2ccc(-c3ccccc3)cc2)=C(O)C1,-,.,.,96
COCOCCn1cc(CN2CCS(=O)(=O)N(Cc3ccc(-c4ccc(Cl)nc4)cc3)C(CC(C)C)C2=O)nn1 (stereo unspecified),-,-,45,.
Cc1cccc(N2CCN(C(=O)CNC(=O)c3ccccc3)CC2)c1C,-,-,50,.
c1cc(-c2noc(CC3CCCCC3)n2)ccn1,.,147,-,-
O=C(CSc1ncnc2c1oc1ccccc12)c1cccs1,.,-,57,?
CCC(=O)Nc1ccc2c(c1)OC[C@H](C)N(C(=O)C1CCC1)C[C@H](C)[C@H](OC)CN(C)C2=O,.,-,-,.
Oc1ccc(Cl)cc1C=Nc1ccc(Br)cc1,-,.,.,-
Cc1cccc2c(=O)n3c(cc12)-c1[nH]c2ccccc2c1CC3,-,.,.,-
CO[C@@H]1CN(C)C(=O)c2cc(NC(=O)c3nc4ccccc4s3)ccc2OC[C@@H](C)N(Cc2cccnc2)C[C@H]1C,.,-,51.3,.
CC(C)CNC(=O)CN(C1CCCCC1)S(=O)(=O)c1ccccc1,-,102,-,-
CC(C)OC(=O)c1cccc(NC(=O)c2ccccc2)c1,?,.,.,83
O=C(Nc1cccc(NC(=O)c2ccccc2F)c1)c1ccccc1,-,107,-,-
O=C(Nc1cc(F)ccc1F)N[C@H]1CC[C@@H](CCn2cc(C3CC3)nn2)O[C@H]1CO,.,-,-,.
Cc1ccc(Nc2nnc(-c3ccccc3N)o2)cc1C,37,.,.,.
Nc1nc(Nc2ccccc2)nc(N2CCCC2)c1[N+](=O)[O-],-,-,50,-
O=C1CCC[C@@H]2[C@H](Cc3ccccc3)[C@@H](O)C[C@@H]3CCN1[C@@H]32,-,-,-,-
O=C(NCCSc1ccccc1)c1ccccc1F,-,-,47,.
C[C@@H]1CN([C@H](C)CO)C(=O)c2cc(C#Cc3ccccc3F)cnc2O[C@@H]1CN(C)C(=O)c1ccc2c(c1)OCO2,.,-,-,.
CN1C/C(=C/c2ccsc2)C(=O)/C(=C/c2ccsc2)C1,-,-,-,-
CC1=NN(C(N)=S)C(=O)C1N=Nc1ccc(Cl)cc1Cl (stereo unspecified),-,-,79,.
CCOc1ccc(C(=O)Nc2ccc3c(c2)OCCO3)cc1OC,-,-,67,-
CCNC(=O)[C@H]1[C@H](CO)[C@H]2Cn3c(ccc(-c4ccccc4)c3=O)[C@H]2N1Cc1cc(F)ccc1F,.,-,-,.
Cc1ccccc1/C=C1\OC(=O)c2ccccc21,.,-,-,-
CN1c2ccc(-c3cccc(C#N)c3)cc2[C@H]2[C@H](CCN2S(=O)(=O)c2ccccc2F)[C@@H]1CO,.,-,-,.
CCCCCCCNc1cccc(C)c1,-,-,-,.
SMILES,Wnt bcat act,C2C12 statin,esBAF inh,MITF act
NCCCNc1nc(N)c([N+](=O)[O-])c(NC2CCCCC2)n1,-,104.6,-,-
Fc1ccc2nc(N3CCCC3)sc2c1,-,?,?,156
COc1cccc(NC(=O)c2ccc3nsnc3c2)c1,-,-,56,-
CN1C(=O)c2cc(NS(C)(=O)=O)ccc2OC[C@H]2O[C@H](CC(=O)O)CC[C@H]21,.,-,-,.
CCCN1[C@@H]2c3ccc(/C=C/c4ccccc4)c(=O)n3C[C@H]1[C@H](CO)[C@H]2C(=O)NCC1CC1,.,-,-,.
c1ccc(-c2csc(Nc3ccc4c(c3)OCCO4)n2)cc1,46,-,-,-
N/C(=N\OC(=O)c1ccccc1)c1ccn[nH]1,48.5,-,-,-
